Source: PubChem BioAssay (NCI)
Compounds without any hit were thinned out: in the full panel of roughly 83,000, 20% have a hit.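 The endpoint reported here, percent growth, reads 100 for growth as untreated, 0 for no net growth and -100 for all cells dead.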 Values without a mark were called inactive. The source made the active and inactive calls. Rule for the calls: active = growth percent below 10; inactive = the rest.

System: COLO 205 colon
Assay: NCI-60 one-dose screen, 48 h (100 = growth as untreated, 0 = no growth, -100 = all killed)
Settings: 10 µM unless noted

Compound	growth
COc1cc2ncnc(Nc3ccc(OCc4cccc(F)c4)c(Cl)c3)c2cc1NC(=O)C1CCCC1	97.2%
O=C(N/N=C/c1ccccc1SSc1ccccc1/C=N/NC(=O)c1ccccc1)c1ccccc1	6.05% (active)
C[C@@H]1CCCCCCCCC[C@H](O)C(=O)C[C@@H](SC[C@@H](O)C(=O)O)C(=O)O1	117%
C=C(C)[C@@H]1CC[C@]2(C)[C@H](CC=C3[C@@H]4CC(C)(C)CC[C@]4(C(=O)OC)CC[C@]32C)[C@@]1(C)CC/C(N)=N/O	35.6%
C=C(C)[C@@H]1CC[C@]2(C)[C@H](CC=C3[C@@H]4CC(C)(C)CC[C@]4(C=O)CC[C@]32C)[C@@]1(C)CCCN	-62.3% (active)
Cc1ccc(/C=C(\C#N)c2cc3ccccc3n2C)cc1	3.21% (active)
N=C(N)c1ccc(S(N)(=O)=O)cc1	122%
COc1ccc(-c2cc(=O)oc3ccc(Cl)cc23)cc1F	-26.4% (active)
CCSc1sc(-c2ccc(C)cc2)nc1[P+](c1ccccc1)(c1ccccc1)c1ccccc1	-26% (active)
COC(=O)[C@]12CC[C@@H](C)[C@H](C)[C@@H]1C1=CC(=O)[C@@H]3[C@@]4(C)C[C@@H](O)[C@H](O)[C@@]5(C)COC(=C45)C[C@@]3(C)[C@]1(C)CC2	40.8%
O=S(=O)(NCCNc1cc(-c2cn(-c3ccccc3)nc2-c2cccc(O)c2)ccn1)c1ccc(Br)cc1	-64% (active)
Cc1ccc(-c2ccc(Nc3ccccc3)nn2)cc1S(N)(=O)=O	96%
Cn1c2c(Cl)c(Cl)ccc2c2c(C#N)c[nH]c(=O)c21	115%
C/C(=N/NC(N)=S)C(=O)O	119%
CCCCC[C@H]1C/C=C2/C(=O)C=C[C@@H]2C/C=C\CCCC(=O)O[C@@H](CCCCC)C/C=C2/C(=O)C=C[C@@H]2C/C=C\CCCC(=O)O1	-81.7% (active)
C#CCn1c(C)cc(C)c(C#N)c1=O	110%
N#CC1C(=N)Cc2ccccc2-c2ccccc21 (stereo not given)	51.4%
Cc1cc(N2CCCCC2)nc(N(CCNc2ccnc3cc(Cl)ccc23)Cc2ccco2)n1	-13.7% (active)

Compound	growth
C[C@@H](C(=O)O)c1ccc2c3cc(Cl)ccc3n(Cc3cc(=O)oc4ccc(Cl)cc34)c2c1	113%
C=C1C(=O)O[C@H]2[C@H]1CC/C(COC(=O)NCc1cc3ccccc3[nH]1)=C\CC[C@@]1(C)O[C@@H]21	-52.2% (active)
CCOC(=O)N1CCN(CCCCOc2ccc(C(C)(C)CC)cc2)CC1	105%
OCC(CO)(CCl)CCl	105%
COc1ccc(-c2cc(/C=C/C(=O)c3ccc(N)cc3)[nH]n2)cc1	7.56% (active)
CC(C)(C)c1nc(-c2ccc(O)c(O)c2)cs1	92.6%
Brc1ccc(Cn2nnnc2-c2ccn(-c3ccccc3)n2)cc1	96.6%
COC(=O)C(Cc1ccccc1)n1cc(COc2nc(Cl)nc(Nc3ccc(Cl)cc3)n2)nn1 (stereo not given)	117%
COc1cccc(-c2nn(-c3ccccc3)cc2-c2ccnc(NCCNS(=O)(=O)c3ccccc3)c2)c1	10.6%
Cn1cc(-c2csc(-c3cn(CCN)c4ccc(F)cc34)n2)c2cccnc21	67.1%
COc1ccc(NC(=S)N/N=C/c2ccccc2SSCCC(=O)OC[C@H]2O[C@H](O)[C@H](O)[C@@H](O)[C@@H]2O)cc1	100%
c1ccc(-c2nc(Nc3ccc(-c4nc5ccccc5[nH]4)cc3)nc(N3CCOCC3)n2)cc1	-68.8% (active)
COc1cnc2c(c1)C(=O)c1c-2n(CCCNC2=NCCS2)c(=O)c2cc([N+](=O)[O-])ccc12	-67.1% (active)
OCCNc1nc(Nc2ccc(Cl)c(Cl)c2)nc2ccccc12	-21.7% (active)
Oc1ccc(CCC2CCCC(CCc3ccc(OCCF)cc3)N2)cc1 (stereo not given)	97.2%
Cc1ccsc1-c1ccc2c(c1)COC2(CCCN(C)C)c1ccc(F)cc1 (stereo not given)	-43.9% (active)
COc1ccc(NC(=O)c2ccoc2COc2ccccc2)cc1	110%
